Among all 48,000 compounds or so, about 13,000 (27%) showed an effect of 50% or more. Some of the results follow.
What follows are compounds tested on Wolbachia pipientis (assay: Anti-Wolbachia Cell-Based Screen). Conditions: 5 µM.
Type: functional
Parameters: scale not given: in the data most compounds retested in dose-response had high values

SMILES	Percent Effect
CN(CCn1ccc2ccccc21)C(=O)Cc1nnn[nH]1	-2.882%
COCCc1noc(CN2CCc3nn(C(C)C)c(=O)cc3C2)n1	0.5745%
CCC(=O)NC1CCCN(Cn2nc(C(C)(C)C)ccc2=O)C1 (configuration not stated)	-0.4021%
CC(=O)N(Cc1ncc(C)o1)C1CCN(CCNC2CCCCC2)C1 (configuration not stated)	-4.891%
COc1nc2c(cc1C(=O)N1CCCOC(Cn3cccn3)C1)CCC2 (configuration not stated)	0.1052%
O=C1O[C@@H]2CN(Cc3cc4ccccc4s3)C[C@@H]2N1Cc1ccccn1	7.899%
CCn1nc2c(cc1=O)CN(Cc1nnc(C3CC3)o1)CC2	14.78%
Cc1ccccc1C(C#N)NC(=O)c1cccc2c1OCCO2 (configuration not stated)	0.1196%
CCn1cnnc1CNc1nc(C)nc2scc(CC(C)C)c12	122.4%
c1cc(-c2cnccn2)cc(-c2ccn(CCN3CCCCC3)n2)c1	11.58%
COCC(=O)N1Cc2nccn2CC(CN(C)Cc2cccnc2)C1 (configuration not stated)	3.316%
CC1Oc2ccc(S(=O)(=O)NCCCn3ccnc3)cc2NC1=O (configuration not stated)	-3.003%
CC(C)=CCN1CCN(Cc2ncc[nH]2)[C@H]2CS(=O)(=O)C[C@H]21	-11%
Cc1ccc(S(=O)(=O)N2CCC(Oc3cccnn3)CC2)c(C)c1	-2.974%
Cc1sc2c(C3CCCNC3)nc(Nc3cccc(F)c3)n2c1C.Cl (configuration not stated)	138.6%
COCc1nnc(C(=O)N2CC(N3CCCCC3)C2)o1	110.5%
COCCNC(=O)Nc1ccc(-n2cncn2)c(F)c1	-15.63%
Cc1ccc(NC2CCN(C(=O)CCc3ccco3)CC2)nn1	-2.742%
CCC(C)c1csc(NC(=O)c2sc(-c3nnc[nH]3)nc2C)n1 (configuration not stated)	-26.52%
O=C(O)C(F)(F)F.O=C(O)C(F)(F)F.c1ccc(OCC2CC3(CCN(c4ncccn4)CC3)CO2)nc1 (configuration not stated)	3.683%
CS(=O)(=O)c1ccccc1N[C@@H]1c2ccccc2C[C@@H]1O	-8.17%
COc1ccc(CN2CCCCCC2c2cccs2)c(OC)c1 (configuration not stated)	95.82%
CCOCCn1nnc(C2(NC(=O)c3ccccc3)CCCC2)n1	-1.903%
CN(Cc1ccc(-n2cccn2)cc1)c1cc(N)nc(N)n1	-3.397%
c1cncc(CN(Cc2ccsc2)Cc2ccc(C3CCCCO3)o2)c1 (configuration not stated)	-4.94%
C=Cn1cc(CN2CCc3nc(-c4cccnc4)nc(O)c3C2)c(C)n1	93.89%

SMILES	Percent Effect
CN1CSC[C@H]1C(=O)N1CCN(Cc2cccc(Cl)c2)CC1	-11.1%
COc1ccc(OCc2nc(C(=O)N3CC(O)C3)co2)cc1	-10.13%
Cc1cccc(C)c1NC(=O)CCNC(=O)c1ccoc1	6.824%
Cc1[nH]ccc1C(=O)N1CCCC(c2nccn2Cc2cscn2)C1 (configuration not stated)	-11.42%
NC(=O)c1cnc(NC(=O)CCc2ccco2)c(Cl)c1	-8.08%
c1cnn(CCC2CCN(Cc3ccc4[nH]ccc4c3)CC2)c1	-20.25%
O=C(C1CCOC1)N1C[C@H]2CN(Cc3ccncc3)C(=O)[C@H]2C1.O=C(O)C(F)(F)F (some centres not stated)	94.79%
CC(C)(C)n1cc(CNC2CCN(C(=O)c3ccco3)CC2)cn1	-4.791%
CNS(=O)(=O)c1cccc(C(C)NCc2ccncc2)c1 (configuration not stated)	-20.6%
c1cc(C2CCN(Cc3ccc4c(c3)OCO4)CC2)ccn1	106.9%
COCCc1ncc(CN2CCC(Oc3ccccc3C)CC2)cn1	2.53%
CC(NC(=O)c1cccs1)C(=O)NCc1ccccc1CN1CCCC1 (configuration not stated)	1.8%
Cc1ccc(C(=O)N(C)CCOc2ccccc2F)c(=O)[nH]1	95.48%
O=C(Nc1ccc(F)c(Br)c1)N1CCCC1	7.891%
CS(=O)(=O)N1CCc2c(nnn2CC2CC2)C1COCC1CC1 (configuration not stated)	9.145%
COc1cccc2c1OCC(C(=O)NCCc1nnc(N)s1)C2 (configuration not stated)	12.39%
COC(=O)CC1CCCCN1CC(=O)Nc1ccc(F)cc1Cl (configuration not stated)	107.7%
Cc1cc(C)cc(-c2cc(C3CCOC3)c(C#N)c(N)n2)c1 (configuration not stated)	8.915%
CC(C)Oc1cc(N2C[C@@H](C)O[C@@H](C)C2)nc(N)n1	-18.9%
Cn1ccc(C(=O)N2CCC(Cc3cccc4cccnc34)C2)n1 (configuration not stated)	-6.832%
COCC(C)N1CCc2onc(-c3ccc(F)c(F)c3)c2C1 (configuration not stated)	-3.283%
COc1nn(C)cc1C(=O)NCC(=O)NCc1cccnc1	-2.836%
COc1ccccc1N1CC(NC(=O)Cn2cc(C)nn2)CC1=O (configuration not stated)	83.28%
Cc1ccc2cc(C(=O)N3CCN(C(=O)c4ccoc4)CC3)[nH]c2c1	0.1699%
COCCN1CCCC(c2nccnc2Nc2nc(C)cs2)C1 (configuration not stated)	86.28%
CS(=O)(=O)CCC(=O)NC1CC(c2ccccc2Cl)C1 (configuration not stated)	-3.689%

From ChEMBL document CHEMBL3988442, “University of Dundee, Small-Polar-MMV Screening Library” (2021)
